Reference: PubChem BioAssay (EPA / NIEHS)
“And” between values parts separate entries of the source, which are not always exact repeats. Equal values may be shown once. Results filed as inconclusive are left out. The source made the active and inactive calls. The calls were made as follows, unless noted: active = hit-call score of the fitted dose curve at least 0.9, where 1 is the maximum; inactive = score below 0.9.

Assays:
TTR (gene 7276) = assay: CCTE_GLTED_hTTR_0.125uM: CCTE's human Transthyretin (hTTR) Inhibition Assay, with 0.125uM TTR, Great Lakes Toxicology and Ecology Division (GLTED) Lab (AID 2284431);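 also: hits lower the fluorescence signal relative to DMSO baseline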
Summary of the method: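 Cell-free displacement of ANSA probe from 0.125uM TTR after 2 h incubation with chemical. Fluorescence read at 380 nm excitation/475 nm emission; loss of signal relative to DMSO indicates T4-site displacement.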

[1] = tested on: Brachyury (BRA) Protein Expression, TBXT (gene 6862); assay: CCTE_Deisenroth_DEVTOX-GLR_Endo_BRA: CCTE's DevTox GLR-Endo Assay Evaluation of Brachyury (BRA) Protein Expression, Deisenroth Lab (AID 2284417)
Experimental: CCTE_Deisenroth_DEVTOX-GLR_Endo assay is a cell-based, multiplex-readout assay that uses RUES2-GLR, a human pluripotent cell line, with measurements taken at 48 hours after chemical dosing in a 384-well microplateCCTE_Deisenroth_DEVTOX-GLR_Endo_BRA is 1 of 4 assay components calculated from the CCTE_Deisenroth_DEVTOX-GLR_Endo assay and it measures the percentage of cells in an mesoderm state. Using a type of inducible fluorescent protein reporter, gain-of-signal activity can be used to understand changes in gene expression with fluorescent microscopy. The percentage of BRA+ cells are determined by calculating the number of BRA+ cells divided by the cell count. To generalize the intended target to other relatable targets, this assay component is annotated to the transcription factor intended target family, where the subfamily is T-box protein.Data from the assay component CCTE_Deisenroth_DEVTOX-GLR_Endo_BRA was analyzed as 1 assay endpoint. The endpoint is the percent BRA+ cell population minus the 0.2% DMSO control in the CCTE_Deisenroth_DEVTOX-GLR_Endo assay. Furthermore, this assay endpoint can be referred to as a secondary readout, because this assay has produced multiple assay endpoints where this one serves as a measure of mesoderm differentiation.
All assay protocols are aligned to the DevTox GLR-Endo assay workflow. Cells are seeded into 384-well microplates for 24 hours prior to initiating differentiation in defined media for a total duration of 48 hours. A total of two chemical exposures are administered in 24-hour intervals during the 48-hour differentiation period. At the assay termination point, cells are fixed and stained with a fluorescent dye demarcating the nucleus. High-content imaging is used to acquire brightfield and fluorescent channel images across 5 fields per well. Cell identification and mean biomarker fluorescence intensities are calculated with image analysis software to determine the total cell counts for viability assessment and the biomarker expression frequency for each lineage-dependent assay. […]

[2] = CCTE_Deisenroth_DEVTOX-GLR_Endo_CellCount: Viability Assessment in CCTE's DevTox GLR-Endo Assay, Deisenroth Lab (AID 2284420)
Summary of the method: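 RUES2-GLR pluripotent cells seeded 24 h, then differentiated 48 h in defined media with two chemical exposures 24 h apart. Nuclei counted by high-content imaging; 10-point 1 nM–200 uM series; percent change versus 0.2% DMSO.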

[3] = tested on: SRY-box transcription factor 17 (SOX17) Protein Expression, Deisenroth Lab, SOX17 (gene 64321); assay: CCTE_Deisenroth_DEVTOX-GLR_Pluri_SOX17: CCTE's DevTox GLR-Pluri Assay Evaluation of SRY-box transcription factor 17 (SOX17) Protein Expression, Deisenroth Lab (AID 2284427; active = hit-call score of the fitted dose curve at least 0.9, where 1 is the maximum)
Summary of the method: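 RUES2-GLR pluripotent cells were induced toward endoderm over 48 h and received two compound doses 24 h apart, in a 10-point series from 1 nM to 200 uM. The percentage of SOX17+ cells among total cells was measured by high-content imaging and reported minus the 0.2% DMSO control.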

[4] = tested on: SRY-box transcription factor 2 (SOX2) Protein Expression, Deisenroth Lab, SOX2 (gene 6657); assay: CCTE_Deisenroth_DEVTOX-GLR_Pluri_SOX2: CCTE's DevTox GLR-Pluri Assay Evaluation of SRY-box transcription factor 2 (SOX2) Protein Expression, Deisenroth Lab (AID 2284428)
Summary of the method: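 RUES2-GLR human pluripotent cells, two exposures 24 h apart over 48 h differentiation; 10-point series 1 nM - 200 uM. High-content imaging gives SOX2+ cells divided by cell count, reported as percent change versus 0.2% DMSO.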

[5] = tested on: Brachyury (BRA) Protein Expression, Deisenroth Lab, TBXT (gene 6862); assay: CCTE_Deisenroth_DEVTOX-GLR_Pluri_BRA: CCTE's DevTox GLR-Pluri Assay Evaluation of Brachyury (BRA) Protein Expression, Deisenroth Lab (AID 2284429; active = hit-call score of the fitted dose curve at least 0.9, where 1 is the maximum)
Summary of the method: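 RUES2-GLR reporter line; 48 h mesoderm differentiation; two exposures, 24 h apart; 1 nM - 200 uM, 10 points; nuclear stain, high-content imaging, 5 fields/well; endpoint = %BRA+ cells of total count minus 0.2% DMSO; n=4.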

[6] = CCTE_Deisenroth_DEVTOX-GLR_Pluri_CellCount: Viability Assessment in CCTE's DevTox GLR-Pluri Assay Evaluation of Total Cell Counts, Deisenroth Lab (AID 2284430)
Summary of the method: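 Cytotoxicity readout: fluorescent nuclei counts by high-content imaging, expressed as percent change relative to 0.2% DMSO. Human RUES2-GLR pluripotent line differentiated 48 h, dosed twice at 24-h intervals across 1 nM - 200 uM (10 points).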

O=[N+]([O-])c1ccc(O)cc1
AC50 (TTR (gene 7276)): 6.47 µM (active) and 8.54 µM (active)

CC[C@H](c1ccc(O)cc1)[C@@H](CC)c1ccc(O)cc1
AC50 (TTR (gene 7276)): 132 nM (active)

O=C(O)Cc1cc(I)c(Oc2cc(I)c(O)c(I)c2)c(I)c1
AC50 (TTR (gene 7276)): 10.4 nM (active)

NC(=O)N(O)[C@@H]1C=C[C@H](Oc2cccc(Oc3ccc(F)cc3)c2)C1
AC50 (TTR (gene 7276)): 439 nM (active)

CCCCCCCCCCCCc1ccccc1S(=O)(=O)O
AC50 (TTR (gene 7276)): 890 nM (active)

CC1=C(/C=C/C(C)=C/C=C/C(C)=C/C(=O)O)C(C)(C)CCC1
AC50 [1]: 8.08 µM (active) | AC50 [2]: 4.43 µM (active) | AC50 [3]: 14.1 µM (active) | AC50 [4]: 0.576 µM (active) | AC50 [5]: 12 µM (active)

CCCOC(=O)c1ccc(O)cc1
AC50 (TTR (gene 7276)): 5010 nM (active)

CC(C)(C)c1ccc(O)c(C(C)(C)C)c1
AC50 (TTR (gene 7276)): 9980 nM (active)

O=C(O)c1ccccc1C(c1ccc(O)cc1)c1ccc(O)cc1
AC50 (TTR (gene 7276)): 3040 nM (active)

NC(=O)N1C(=O)C(C(=O)c2cc(Cl)cs2)c2cc(F)c(Cl)cc21 (centres undefined)
AC50 (TTR (gene 7276)): 48.1 nM (active)

CC(O)CO (centres undefined)
outcome [1]: inactive | outcome [2]: inactive | outcome [3]: inactive | outcome [4]: inactive | outcome [5]: inactive | outcome [6]: inactive

CCCCCCCCC(=O)O
AC50 (TTR (gene 7276)): 12400 nM (active)

C[C@@H]1C[C@H]2[C@@H]3CCC4=CC(=O)C=C[C@]4(C)[C@@]3(F)[C@@H](O)C[C@]2(C)[C@@]1(O)C(=O)COP(=O)(O)O
outcome [1]: inactive | outcome [2]: inactive | outcome [3]: inactive | outcome [4]: inactive | outcome [5]: inactive | outcome [6]: inactive

ClC1=C(Cl)C(Cl)(Cl)C(Cl)=C1Cl
AC50 (TTR (gene 7276)): 7090 nM (active)

CCc1ccc(CCOc2ccc(CC3SC(=O)NC3=O)cc2)nc1 (centres undefined)
AC50 (TTR (gene 7276)): 392 nM (active)
